Experimental data: PubChem BioAssay AID1159580 (chemical genetic matrix, 2015)
In all, about 5,500 compounds went through this assay and about 2,000 (36%) were called active. Roughly 18% stayed inconclusive and do not appear here. Rule as the data show it: active = normalized growth mostly below about 0.91 (no sharp cut-off); inconclusive = no clear call, values can overlap the other calls; inactive = mostly above about 0.92. This is one part of the list.

Test: chemical genetic growth profiling, strain panel (AID 1159580);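 also: tested at 20 µM; growth read once vehicle control cultures reached saturation at 30 °C; 1 = growth at the plate median or of vehicle wells; lower values mean less growth of the strain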
Details: growth OD

Measured: normalized growth

CN1C2CC3C[C@H]1C(O3)C2O (some centres undefined)
inactive: S. cerevisiae deletion strains, locus YAL021C, strain ccr4, stronger effect = lower value 1.01 | S. cerevisiae deletion strains, locus YAL026C, strain drs2, stronger effect = lower value 1.02 | S. cerevisiae deletion strains, locus YAL030W, strain snc1, stronger effect = lower value 0.982 | S. cerevisiae deletion strains, locus YBL061C, strain skt5, stronger effect = lower value 1.02 | S. cerevisiae deletion strains, locus YBR009C, strain hhf1, stronger effect = lower value 1.03 | S. cerevisiae deletion strains, locus YBR021W, strain FUR4, stronger effect = lower value 0.99 | S. cerevisiae deletion strains, locus YBR023C, strain chs3, stronger effect = lower value 1.02 | S. cerevisiae deletion strains, locus YBR171W, strain sec66, stronger effect = lower value 1.03 | S. cerevisiae deletion strains, locus YBR229C, strain ROT2, stronger effect = lower value 1.01 | S. cerevisiae deletion strains, locus YBR231C, strain swc5, stronger effect = lower value 1.01 | S. cerevisiae deletion strains, locus YBR279W, strain paf1, stronger effect = lower value 1.01 | S. cerevisiae deletion strains, locus YCL011C, strain gbp2, stronger effect = lower value 1.02 | S. cerevisiae deletion strains, locus YCL016C, strain dcc1, stronger effect = lower value 1.02 | S. cerevisiae deletion strains, locus YCL029C, strain bik1, stronger effect = lower value 1.04 | S. cerevisiae deletion strains, locus YCL061C, strain MRC1, stronger effect = lower value 1.01 | S. cerevisiae deletion strains, locus YCL069W, strain vba3, stronger effect = lower value 1.01 | S. cerevisiae deletion strains, locus YCR088W, strain abp1, stronger effect = lower value 1.02 | S. cerevisiae deletion strains, locus YDL005C, strain med2, stronger effect = lower value 1.02 | S. cerevisiae deletion strains, locus YDL035C, strain GPR1, stronger effect = lower value 1.02 | S. cerevisiae deletion strains, locus YDL040C, strain nat1, stronger effect = lower value 0.997 | S. cerevisiae deletion strains, locus YDL074C, strain BRE1, stronger effect = lower value 1.04 | S. cerevisiae deletion strains, locus YDL101C, strain DUN1, stronger effect = lower value 1.01 | S. cerevisiae deletion strains, locus YDL185W, strain tfp1, stronger effect = lower value 1.04 | S. cerevisiae deletion strains, locus YDL192W, strain arf1, stronger effect = lower value 1.04 | S. cerevisiae deletion strains, locus YDR001C, strain nth1, stronger effect = lower value 1.02 | S. cerevisiae deletion strains, locus YDR069C, strain doa4, stronger effect = lower value 0.971 | S. cerevisiae deletion strains, locus YDR101C, strain arx1, stronger effect = lower value 1.03 | S. cerevisiae deletion strains, locus YDR137W, strain rgp1, stronger effect = lower value 1.02 | S. cerevisiae deletion strains, locus YDR159W, strain sac3, stronger effect = lower value 0.964 | S. cerevisiae deletion strains, locus YDR162C, strain NBP2, stronger effect = lower value 1.01 | S. cerevisiae deletion strains, locus YDR195W, strain ref2 0.995 | S. cerevisiae deletion strains, locus YDR297W, strain sur2, stronger effect = lower value 0.958 | S. cerevisiae deletion strains, locus YDR318W, strain mcm21, stronger effect = lower value 1.03 | S. cerevisiae deletion strains, locus YDR334W, strain swr1, stronger effect = lower value 1.02 | S. cerevisiae deletion strains, locus YDR335W, strain msn5, stronger effect = lower value 0.982 | S. cerevisiae deletion strains, locus YDR388W, stronger effect = lower value 1.03 | S. cerevisiae deletion strains, locus YDR392W, strain spt3, stronger effect = lower value 0.985 | S. cerevisiae deletion strains, locus YDR502C, strain sam2, stronger effect = lower value 1.02 | S. cerevisiae deletion strains, locus YEL003W, strain gim4, stronger effect = lower value 1.02 | S. cerevisiae deletion strains, locus YEL037C, strain rad23, stronger effect = lower value 1.02 | S. cerevisiae deletion strains, locus YEL061C, strain CIN8 (second series), stronger effect = lower value 1.03 | S. cerevisiae deletion strains, locus YEL061C, strain CIN8, stronger effect = lower value 1.01 | S. cerevisiae deletion strains, locus YER015W, strain faa2, stronger effect = lower value 1.01 | S. cerevisiae deletion strains, locus YER016W, strain bim1, stronger effect = lower value 1.01 | S. cerevisiae deletion strains, locus YER110C, stronger effect = lower value 1.04 | S. cerevisiae deletion strains, locus YER111C, strain swi4, stronger effect = lower value 1.02 | S. cerevisiae deletion strains, locus YER155C, strain BEM2 (second series), stronger effect = lower value 0.994 | S. cerevisiae deletion strains, locus YER155C, strain BEM2, stronger effect = lower value 1 | S. cerevisiae deletion strains, locus YER167W, strain BCK2, stronger effect = lower value 1.01 | S. cerevisiae deletion strains, locus YFR010W, strain ubp6, stronger effect = lower value 1.03 | S. cerevisiae deletion strains, locus YGL078C, strain dbp3, stronger effect = lower value 1.02 | S. cerevisiae deletion strains, locus YGL086W, strain mad1, stronger effect = lower value 1 | S. cerevisiae deletion strains, locus YGL167C, strain pmr1, stronger effect = lower value 1.02 | S. cerevisiae deletion strains, locus YGL173C, strain kem1, stronger effect = lower value 1.02 | S. cerevisiae deletion strains, locus YGL227W, strain vid30, stronger effect = lower value 1.01 | S. cerevisiae deletion strains, locus YGL240W, strain doc1, stronger effect = lower value 0.972 | S. cerevisiae deletion strains, locus YGL248W, strain PDE1, stronger effect = lower value 1.01 | S. cerevisiae deletion strains, locus YGL253W, strain hxk2, stronger effect = lower value 1.01 | S. cerevisiae deletion strains, locus YGR078C, strain PAC10, stronger effect = lower value 1.02 | S. cerevisiae deletion strains, locus YGR135W, strain pre9, stronger effect = lower value 1.02 | S. cerevisiae deletion strains, locus YGR252W, strain gcn5, stronger effect = lower value 1.02 | S. cerevisiae deletion strains, locus YHR013C, strain ard1, stronger effect = lower value 1.01 | S. cerevisiae deletion strains, locus YHR027C, strain rpn1, stronger effect = lower value 1 | S. cerevisiae deletion strains, locus YHR030C, strain SLT2, stronger effect = lower value 1.01 | S. cerevisiae deletion strains, locus YHR079C, strain IRE1 (second series), stronger effect = lower value 1.03 | S. cerevisiae deletion strains, locus YHR094C, strain hxt1, stronger effect = lower value 1.03 | S. cerevisiae deletion strains, locus YHR129C, strain ARP1, stronger effect = lower value 1 | S. cerevisiae deletion strains, locus YHR142W, strain chs7, stronger effect = lower value 1.04 | S. cerevisiae deletion strains, locus YHR200W, strain rpn10, stronger effect = lower value 1.02 | S. cerevisiae deletion strains, locus YIL066C, strain RNR3, stronger effect = lower value 1.01 | S. cerevisiae deletion strains, locus YIL073C, strain SPO22, stronger effect = lower value 1.08 | S. cerevisiae deletion strains, locus YIL125W, strain kgd1, stronger effect = lower value 1.02 | S. cerevisiae deletion strains, locus YIR030C, strain dcg1, stronger effect = lower value 1.03 | S. cerevisiae deletion strains, locus YJL092W, strain hpr5, stronger effect = lower value 1.02 | S. cerevisiae deletion strains, locus YJL095W, strain BCK1 (second series), stronger effect = lower value 0.985 | S. cerevisiae deletion strains, locus YJL095W, strain BCK1, stronger effect = lower value 1.01 | S. cerevisiae deletion strains, locus YJL115W, strain asf1, stronger effect = lower value 1.03 | S. cerevisiae deletion strains, locus YJL129C, strain trk1, stronger effect = lower value 1.04 | S. cerevisiae deletion strains, locus YJL134W, strain LCB3, stronger effect = lower value 1.01 | S. cerevisiae deletion strains, locus YJL154C, strain vps35, stronger effect = lower value 1.01 | S. cerevisiae deletion strains, locus YJL164C, strain tpk1, stronger effect = lower value 0.999 | S. cerevisiae deletion strains, locus YJL166W, strain qcr8, stronger effect = lower value 0.996 | S. cerevisiae deletion strains, locus YJL168C, strain set2, stronger effect = lower value 1.02 | S. cerevisiae deletion strains, locus YJL187C, strain SWE1 (second series), stronger effect = lower value 1.01 | S. cerevisiae deletion strains, locus YJL187C, strain SWE1, stronger effect = lower value 0.969 | S. cerevisiae deletion strains, locus YJR043C, strain POL32, stronger effect = lower value 0.999 | S. cerevisiae deletion strains, locus YJR075W, strain HOC1, stronger effect = lower value 1.01 | S. cerevisiae deletion strains, locus YKL009W, strain mrt4, stronger effect = lower value 1.02 | S. cerevisiae deletion strains, locus YKL068W, stronger effect = lower value 1.03 | S. cerevisiae deletion strains, locus YKL085W, strain MDH1 (second series), stronger effect = lower value 1.01 | S. cerevisiae deletion strains, locus YKL085W, strain MDH1, stronger effect = lower value 1.01 | S. cerevisiae deletion strains, locus YKL160W, strain elf1, stronger effect = lower value 1 | S. cerevisiae deletion strains, locus YKL190W, strain CNB1, stronger effect = lower value 1.01 | S. cerevisiae deletion strains, locus YKR001C, strain vps1, stronger effect = lower value 1.03 | S. cerevisiae deletion strains, locus YKR026C, strain gcn3, stronger effect = lower value 1.01 | S. cerevisiae deletion strains, locus YKR091W, strain srl3, stronger effect = lower value 1.01 | S. cerevisiae deletion strains, locus YLL001W, strain dnm1, stronger effect = lower value 1.03 | S. cerevisiae deletion strains, locus YLL026W, stronger effect = lower value 1.01 | S. cerevisiae deletion strains, locus YLL041C, strain sdh2, stronger effect = lower value 0.997 | S. cerevisiae deletion strains, locus YLR027C, strain aat2, stronger effect = lower value 0.975 | S. cerevisiae deletion strains, locus YLR039C, strain RIC1, stronger effect = lower value 1.07 | S. cerevisiae deletion strains, locus YLR058C, strain SHM2, stronger effect = lower value 1.01 | S. cerevisiae deletion strains, locus YLR102C, strain apc9, stronger effect = lower value 1.04 | S. cerevisiae deletion strains, locus YLR221C, strain rsa3, stronger effect = lower value 1.01 | S. cerevisiae deletion strains, locus YLR258W, strain gsy2, stronger effect = lower value 0.983 | S. cerevisiae deletion strains, locus YLR262C, strain YPT6 (second series), stronger effect = lower value 1.05 | S. cerevisiae deletion strains, locus YLR262C, strain YPT6, stronger effect = lower value 1.08 | S. cerevisiae deletion strains, locus YLR268W, strain sec22, stronger effect = lower value 1.03 | S. cerevisiae deletion strains, locus YLR320W, strain mms22, stronger effect = lower value 1.02 | S. cerevisiae deletion strains, locus YLR330W, strain CHS5, stronger effect = lower value 1.01 | S. cerevisiae deletion strains, locus YLR342W, strain FKS1 (second series), stronger effect = lower value 1 | S. cerevisiae deletion strains, locus YLR342W, strain FKS1, stronger effect = lower value 1.01 | S. cerevisiae deletion strains, locus YLR357W, strain rsc2, stronger effect = lower value 1.03 | S. cerevisiae deletion strains, locus YLR370C, strain arc18, stronger effect = lower value 0.979 | S. cerevisiae deletion strains, locus YLR371W, strain rom2, stronger effect = lower value 1.02 | S. cerevisiae deletion strains, locus YLR384C, strain iki3, stronger effect = lower value 1 | S. cerevisiae deletion strains, locus YLR418C, strain cdc73, stronger effect = lower value 1.03 | S. cerevisiae deletion strains, locus YML016C, strain PPZ1, stronger effect = lower value 1.02 | S. cerevisiae deletion strains, locus YML032C, strain rad52, stronger effect = lower value 1.02 | S. cerevisiae deletion strains, locus YML120C, strain ndi1, stronger effect = lower value 1.03 | S. cerevisiae deletion strains, locus YML124C, strain tub3, stronger effect = lower value 1.03 | S. cerevisiae deletion strains, locus YMR058W, strain fet3, stronger effect = lower value 1.02 | S. cerevisiae deletion strains, locus YMR078C, strain ctf18, stronger effect = lower value 1.03 | S. cerevisiae deletion strains, locus YMR125W, strain sto1, stronger effect = lower value 1.01 | S. cerevisiae deletion strains, locus YMR129W, stronger effect = lower value 0.986 | S. cerevisiae deletion strains, locus YMR205C, strain PFK2, stronger effect = lower value 0.974 | S. cerevisiae deletion strains, locus YMR223W, strain ubp8, stronger effect = lower value 1.03 | S. cerevisiae deletion strains, locus YMR231W, strain pep5, stronger effect = lower value 0.988 | S. cerevisiae deletion strains, locus YMR307W, strain GAS1, stronger effect = lower value 0.99 | S. cerevisiae deletion strains, locus YNL067W, strain RPL9B, stronger effect = lower value 1 | S. cerevisiae deletion strains, locus YNL071W, strain lat1, stronger effect = lower value 1.02 | S. cerevisiae deletion strains, locus YNL153C, strain GIM3, stronger effect = lower value 1.01 | S. cerevisiae deletion strains, locus YNL209W, strain ssb2, stronger effect = lower value 1.01 | S. cerevisiae deletion strains, locus YNL233W, strain BNI4, stronger effect = lower value 1.01 | S. cerevisiae deletion strains, locus YNL248C, strain rpa49, stronger effect = lower value 1.02 | S. cerevisiae deletion strains, locus YNL250W, strain rad50, stronger effect = lower value 1.03 | S. cerevisiae deletion strains, locus YNL271C, strain bni1, stronger effect = lower value 1.03 | S. cerevisiae deletion strains, locus YNL298W, strain CLA4, stronger effect = lower value 1.02 | S. cerevisiae deletion strains, locus YNL307C, strain MCK1, stronger effect = lower value 1.05 | S. cerevisiae deletion strains, locus YNL322C, strain KRE1 (second series), stronger effect = lower value 1.02 | S. cerevisiae deletion strains, locus YNR049C, strain mso1, stronger effect = lower value 0.982 | S. cerevisiae deletion strains, locus YNR052C, strain pop2, stronger effect = lower value 1.01 | S. cerevisiae deletion strains, locus YOL012C, strain htz1 1.37 | S. cerevisiae deletion strains, locus YOL147C, strain pex11, stronger effect = lower value 1.03 | S. cerevisiae deletion strains, locus YOR001W, strain rrp6, stronger effect = lower value 0.987 | S. cerevisiae deletion strains, locus YOR061W, strain CKA2, stronger effect = lower value 1.02 | S. cerevisiae deletion strains, locus YOR069W, strain VPS5, stronger effect = lower value 1.01 | S. cerevisiae deletion strains, locus YOR070C, strain gyp1, stronger effect = lower value 1.01 | S. cerevisiae deletion strains, locus YOR080W, strain dia2, stronger effect = lower value 1.02 | S. cerevisiae deletion strains, locus YOR083W, strain WHI5, stronger effect = lower value 1 | S. cerevisiae deletion strains, locus YOR106W, strain vam3, stronger effect = lower value 1.03 | S. cerevisiae deletion strains, locus YOR136W, strain idh2, stronger effect = lower value 1.03 | S. cerevisiae deletion strains, locus YOR144C, strain elg1, stronger effect = lower value 1.03 | S. cerevisiae deletion strains, locus YOR184W, strain ser1, stronger effect = lower value 1.04 | S. cerevisiae deletion strains, locus YOR265W, strain rbl2, stronger effect = lower value 1.01 | S. cerevisiae deletion strains, locus YOR270C, strain vph1, stronger effect = lower value 1.04 | S. cerevisiae deletion strains, locus YOR290C, strain snf2, stronger effect = lower value 0.99 | S. cerevisiae deletion strains, locus YOR316C, strain cot1, stronger effect = lower value 1.04 | S. cerevisiae deletion strains, locus YPL051W, strain arl3, stronger effect = lower value 1.01 | S. cerevisiae deletion strains, locus YPL078C, strain atp4, stronger effect = lower value 1.02 | S. cerevisiae deletion strains, locus YPL106C, strain sse1, stronger effect = lower value 0.995 | S. cerevisiae deletion strains, locus YPL240C, strain hsp82, stronger effect = lower value 0.997 | S. cerevisiae deletion strains, locus YPL241C, strain CIN2, stronger effect = lower value 1.01 | S. cerevisiae deletion strains, locus YPR119W, strain clb2, stronger effect = lower value 1.03 | S. cerevisiae deletion strains, locus YPR141C, strain kar3, stronger effect = lower value 1.04 | S. cerevisiae deletion strains, locus YPR163C, strain tif3, stronger effect = lower value 1.04 | S. cerevisiae deletion strains, locus YPR167C, strain met16, stronger effect = lower value 1.02 | S. cerevisiae deletion strains, strain wtn01, stronger effect = lower value 1.04 | S. cerevisiae strains, strain wild type, stronger effect = lower value 1.02
